Results from PubChem BioAssay (EPA / NIEHS).
Calls of active or inactive are those of the source. The calls were made as follows: active = hit-call score of the fitted dose curve at least 0.9, where 1 is the maximum; inactive = score below 0.9.

What was measured:
Settings in all cases: mRNA level, 48 h; actives raise or lower the signal
[1] = read-out: Cyclin D2 (CCND2), CCND2 (gene 894); test: LTEA_HepaRG_CCND2: Life Technologies and Expression Analysis (LTEA) Assay for Cyclin D2 (CCND2) using HepaRG (AID 2283449);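 also: CCND2 transcript measured by TaqMan qRT-PCR and normalised to three housekeeping genes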
Method in brief: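 HepaRG, 48 h dosing, 8-pt half-log curve from 100 uM, 0.5% DMSO; duplicate wells. Readout: CCND2 transcript by microfluidic qRT-PCR, housekeeping-normalised; bidirectional fit vs DMSO baseline.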

[2] = read-out: Cyclin Dependent Kinase Inhibitor 1A (CDKN1A), CDKN1A (gene 1026); test: LTEA_HepaRG_CDKN1A: Life Technologies and Expression Analysis (LTEA) Assay for Cyclin Dependent Kinase Inhibitor 1A (CDKN1A) using HepaRG (AID 2283450)
Method in brief: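 Expression quantified by Fluidigm qRT-PCR with ACTB, GAPDH and POLR2A normalization, fitted bidirectionally against 0.5% DMSO. Cells: HepaRG, plated 48 h then treated 48 h in serum-free induction medium, top concentration 100 uM with half-log dilutions.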

[3] = read-out: Cyclin D1 (CCND1), CCND1 (gene 595); test: LTEA_HepaRG_CCND1: Life Technologies and Expression Analysis (LTEA) Assay for Cyclin D1 (CCND1) using HepaRG (AID 2283451);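 as to AC50: differentiated human HepaRG liver cells in serum-free induction medium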
Method in brief: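 Expression of CCND1 was quantified by qRT-PCR on Fluidigm arrays using ACTB, GAPDH and POLR2A as reference genes. HepaRG cultures, plated 48 h beforehand, were dosed for 48 h at up to 100 uM (half-log, 8 points) in 0.5% DMSO.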

[4] = read-out: catalase (CAT), CAT (gene 847); test: LTEA_HepaRG_CAT: Life Technologies and Expression Analysis (LTEA) Assay for catalase (CAT) using HepaRG (AID 2283452)
Method in brief: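 HepaRG cells in serum-free induction medium, 0.5% DMSO vehicle, exposed 48 h in duplicate over 8 half-log concentrations from 100 uM. CAT mRNA measured by qRT-PCR, normalized to ACTB, GAPDH, POLR2A; bidirectional fit versus DMSO.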

[5] = read-out: CFLAR gene, CFLAR (gene 8837); test: LTEA_HepaRG_CFLAR: Life Technologies and Expression Analysis (LTEA) Assay for CFLAR gene using HepaRG (AID 2283455)
Method in brief: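 qRT-PCR read-out (Fluidigm/TaqMan) of CFLAR mRNA, normalized to three housekeeping genes, in differentiated human HepaRG cells after 48 h chemical exposure; 8-point half-log series from 100 uM in 0.5% DMSO; bidirectional curve fitting versus DMSO.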

[6] = read-out: Forkhead box O1 (FOXO1), FOXO1 (gene 2308); test: LTEA_HepaRG_FOXO1: Life Technologies and Expression Analysis (LTEA) Assay for Forkhead box O1 (FOXO1) using HepaRG (AID 2283456)
Method in brief: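 HepaRG, 48 h exposure, 8-pt half-log series from 100 uM in 0.5% DMSO, duplicates; Fluidigm qRT-PCR mRNA, housekeeping-normalised; bidirectional fit vs DMSO baseline.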

[7] = read-out: growth arrest and DNA damage 45 (GADD45A), GADD45A (gene 1647); test: LTEA_HepaRG_GADD45A: Life Technologies and Expression Analysis (LTEA) Assay for growth arrest and DNA damage 45 (GADD45A) using HepaRG (AID 2283458)
Method in brief: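 GADD45A expression was measured by TaqMan qRT-PCR against three housekeeping genes (ACTB, GAPDH, POLR2A) after 48 h treatment of HepaRG cells. Eight-point half-log series up to 100 uM in 0.5% DMSO, run in duplicate.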

[8] = read-out: Forkhead box O3 (FOXO3), FOXO3 (gene 2309); test: LTEA_HepaRG_FOXO3: Life Technologies and Expression Analysis (LTEA) Assay for Forkhead box O3 (FOXO3) using HepaRG (AID 2283459)
Method in brief: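 qRT-PCR readout of FOXO3 transcript, normalized to three housekeeping genes (ACTB, GAPDH, POLR2A); gain or loss fitted against 0.5% DMSO vehicle. HepaRG cells, 48 h chemical exposure, 8-point half-log series, top 100 uM.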

[9] = read-out: ABC Transporter (ABCB1), ABCB1 (gene 5243); test: LTEA_HepaRG_ABCB1: Life Technologies and Expression Analysis (LTEA) Assay for ABC Transporter (ABCB1) using HepaRG (AID 2283460)
Method in brief: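 HepaRG, 48 h exposure, 8-pt half-log series from 100 uM, 0.5% DMSO vehicle, duplicates. Readout: ABCB1 transcript by Fluidigm TaqMan qRT-PCR, housekeeping-normalized; bidirectional curve fit vs DMSO baseline.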

[10] = read-out: growth arrest and DNA damage 45 (GADD45B), GADD45B (gene 4616); test: LTEA_HepaRG_GADD45B: Life Technologies and Expression Analysis (LTEA) Assay for growth arrest and DNA damage 45 (GADD45B) using HepaRG (AID 2283461)
Method in brief: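 Transcript level quantified by Fluidigm TaqMan qRT-PCR with three housekeeping genes for normalization, analyzed for up- or down-regulation against 0.5% DMSO. HepaRG cultures dosed 48 h at eight half-log concentrations up to 100 uM, duplicates.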

[11] = read-out: ABC Transporter (ABCC3), ABCC3 (gene 8714); test: LTEA_HepaRG_ABCC3: Life Technologies and Expression Analysis (LTEA) Assay for ABC Transporter (ABCC3) using HepaRG (AID 2283462)
Method in brief: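 Transcript level by TaqMan qRT-PCR, normalised to three housekeeping genes, fitted in both directions relative to vehicle. Chemicals tested in duplicate at eight half-log concentrations up to 100 uM for 48 h on HepaRG cells (0.5% DMSO).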

[12] = read-out: ABC Transporter (ABCB11), ABCB11 (gene 8647); test: LTEA_HepaRG_ABCB11: Life Technologies and Expression Analysis (LTEA) Assay for ABC Transporter (ABCB11) using HepaRG (AID 2283463)
Method in brief: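 HepaRG, 48 h exposure, 8-pt half-log CRC top 100 uM, 0.5% DMSO vehicle, duplicates. Readout: TaqMan qRT-PCR of ABCB11 mRNA, housekeeping-normalized (ACTB/GAPDH/POLR2A). Bidirectional fit vs DMSO baseline.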

[13] = read-out: ABC Transporter (ABCC2), ABCC2 (gene 1244); test: LTEA_HepaRG_ABCC2: Life Technologies and Expression Analysis (LTEA) Assay for ABC Transporter (ABCC2) using HepaRG (AID 2283464)
Method in brief: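 Endpoint is ABCC2 transcript level from qRT-PCR, normalized to three housekeeping genes and fitted bidirectionally relative to DMSO. Human HepaRG cells received test chemical for 48 h at up to 100 uM (8 points, half-log steps, 0.5% DMSO), duplicate wells.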

[14] = read-out: Broad substrate specificity ATP-binding cassette transporter ABCG2 (Homo sapiens) (UniProt Q9UNQ0); test: LTEA_HepaRG_ABCG2: Life Technologies and Expression Analysis (LTEA) Assay for ABC Transporter (ABCG2) using HepaRG (AID 2283465)
Method in brief: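 HepaRG, 48 h exposure, 8-pt half-log series from 100 uM, 0.5% DMSO vehicle, duplicates. Readout: ABCG2 transcript by qRT-PCR (Fluidigm array), housekeeping-normalized; bidirectional curve fit relative to DMSO baseline.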

[15] = read-out: ATP-citrate lyase (ACLY), ACLY (gene 47); test: LTEA_HepaRG_ACLY: Life Technologies and Expression Analysis (LTEA) Assay for ATP-citrate lyase (ACLY) using HepaRG (AID 2283466)
Method in brief: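 qRT-PCR readout of ACLY transcript after 48 h chemical treatment of HepaRG cells; expression normalized to three housekeeping genes. Eight-point half-log series, highest 100 uM, 0.5% DMSO vehicle. Gain or loss fitted against DMSO baseline.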

[16] = read-out: Peroxisomal acyl-coenzyme A oxidase 1 (ACOX1) gene, ACOX1 (gene 51); test: LTEA_HepaRG_ACOX1: Life Technologies and Expression Analysis (LTEA) Assay for Peroxisomal acyl-coenzyme A oxidase 1 (ACOX1) gene using HepaRG (AID 2283467)
Method in brief: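 HepaRG, 48 h chemical exposure, 8-pt half-log series from 100 uM top, 0.5% DMSO vehicle, duplicates. Readout: ACOX1 mRNA by Fluidigm qRT-PCR, housekeeping-normalized; bidirectional fit vs DMSO baseline.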

[17] = read-out: Alkaline Phosphatase, Placental (ALPP) gene, ALPP (gene 250); test: LTEA_HepaRG_ALPP: Life Technologies and Expression Analysis (LTEA) Assay for Alkaline Phosphatase, Placental (ALPP) gene using HepaRG (AID 2283468);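 also: differentiated human HepaRG liver cells in serum-free induction medium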
Method in brief: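 ALPP transcript level, measured by qRT-PCR and normalized to three housekeeping genes (ACTB, GAPDH, POLR2A), after 48 h dosing of differentiated HepaRG in serum-free induction medium. Top concentration 100 uM with half-log dilutions (8 points, 0.5% DMSO, duplicates); bidirectional fitting relative to DMSO.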

Measured: AC50

Sequence of Broad substrate specificity ATP-binding cassette transporter ABCG2 (Homo sapiens) (Q9UNQ0 whole entry, looked up): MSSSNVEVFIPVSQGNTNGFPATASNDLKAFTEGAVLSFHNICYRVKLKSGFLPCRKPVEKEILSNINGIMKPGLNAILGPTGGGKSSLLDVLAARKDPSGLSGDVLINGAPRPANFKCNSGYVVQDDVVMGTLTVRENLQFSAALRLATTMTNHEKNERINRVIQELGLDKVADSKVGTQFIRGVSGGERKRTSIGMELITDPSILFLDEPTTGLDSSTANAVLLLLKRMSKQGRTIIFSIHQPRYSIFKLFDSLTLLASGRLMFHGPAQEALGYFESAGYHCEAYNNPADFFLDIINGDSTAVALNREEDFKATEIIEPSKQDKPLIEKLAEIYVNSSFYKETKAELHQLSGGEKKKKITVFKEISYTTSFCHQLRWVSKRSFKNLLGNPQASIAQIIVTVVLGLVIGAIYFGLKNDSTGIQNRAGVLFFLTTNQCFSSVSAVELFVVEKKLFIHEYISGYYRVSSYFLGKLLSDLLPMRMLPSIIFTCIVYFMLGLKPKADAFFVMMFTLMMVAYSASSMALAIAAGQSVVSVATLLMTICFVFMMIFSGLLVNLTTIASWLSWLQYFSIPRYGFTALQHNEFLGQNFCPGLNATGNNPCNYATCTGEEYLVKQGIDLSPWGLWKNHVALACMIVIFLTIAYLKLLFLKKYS

Fc1ccc(Oc2ccnc3cc(Cl)cc(Cl)c23)cc1
active: [12] 89.8 µM | [14] 50 µM | [17] 50 µM
inactive: all other assays above

N#Cc1cc(Br)c(O)c(Br)c1
active: [2] 10.1 µM | [3] 10.4 µM | [4] 9.54 µM | [5] 10 µM | [6] 40 µM | [7] 72.5 µM | [8] 13.7 µM | [9] 12.1 µM | [10] 27.1 µM | [11] 9.48 µM | [12] 19.9 µM | [13] 14 µM | [14] 10.2 µM | [15] 23.5 µM | [16] 11.1 µM | [17] 8.91 µM
inactive: [1]

C=CCC1=C(C)[C@@H](OC(=O)[C@@H]2[C@@H](C=C(C)C)C2(C)C)CC1=O
active: [9] 0.086 µM | [11] 74.2 µM | [12] 50 µM | [17] 81.2 µM
inactive: all other assays above
